Structures can show the parent of a compound that is named as a salt.
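Also: purified Escherichia coli-expressed rice kinase domain construct.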

The test system of this experiment is LOC_OS01G14860-cb001. The experiment is described as follows: thermal shift delta Tm vs DMSO control; higher = stronger stabilization (binding). The conditions noted are these: 12.5 µM; protein concentration 2 µM. An outline of the steps: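 Rice kinase domain constructs, made in E. coli and purified, were placed in 96-well plates at 2 μM in 19.5 μl of 100 mM potassium phosphate pH 7.5, 150 mM NaCl, 10% glycerol and 5 × SYPRO Orange, with compound in DMSO. A temperature ramp from 25°C to 95°C at 0.05°C/s was used for differential scanning fluorimetry. The melting temperature shift is a triplicate mean compared with DMSO-only protein, derived from Boltzmann fits.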
`CCNC(=O)Nc1ccc(-c2nc(N3CCOC[C@@H]3C)c3c(n2)C(C)(C)S(=O)(=O)C3)cc1`: the “thermal shift delta Tm” value was 0.6 °C.

For the compound `CN1CCN(c2ccc(OC(F)(F)F)c(Nc3ncc4c(n3)-c3c(c(C(N)=O)nn3CCO)CC4)c2)CC1`, the “thermal shift delta Tm” value was 0.5 °C.

With `C[C@@H](Oc1cc(-n2cnc3ccc(CN4CCN(C)CC4)cc32)sc1C(N)=O)c1ccccc1C(F)(F)F`, the “thermal shift delta Tm” value is 0.12 °C.

For `COc1cc(OC)cc(-c2cc3cnc(N)nc3nc2NC(=O)NC(C)(C)C)c1`, the “thermal shift delta Tm” value worked out at 0.48 °C.

On to `COC(=O)c1ccc2c(c1)NC(=O)/C2=C(\Nc1ccc(N(C)C(=O)CN2CCN(C)CC2)cc1)c1ccccc1` [Nintedanib (BIBF 1120)], for which the “thermal shift delta Tm” value worked out at 1.18 °C.

For `Cc1[nH]c(/C=C2\C(=O)Nc3ccccc32)c(C)c1CCC(=O)O` [Orantinib (TSU-68, SU6668)], the “thermal shift delta Tm” value worked out at 1.9 °C.

Regarding `NC1(c2ccc(-c3nc4ccn5c(=O)[nH]nc5c4cc3-c3ccccc3)cc2)CCC1`, the “thermal shift delta Tm” value was 0.18 °C.

On to `N#Cc1ccc2[nH]c(O)c(-c3ccc(CN4CCOCC4)cn3)c2c1`, for which the “thermal shift delta Tm” value amounted to 6.12 °C.

As to `C=C[C@@](C)(/C=C/c1ccc(O)cc1)CCC=C(C)C` [Bakuchiol], the “thermal shift delta Tm” value is 0.91 °C.

In the case of `Cn1cnc2c(F)c(Nc3ccc(Br)cc3F)c(C(=O)NOCCO)cc21`, the “thermal shift delta Tm” value worked out at 0.19 °C.

As for `CC(C)(C)c1nc(-c2ccc(NC(=O)Nc3cccc(C(F)(F)F)c3)c3ccccc23)c2c(N)nccn12` [kira6], the “thermal shift delta Tm” value came to 1.63 °C.

As for `CC1=C(C(=O)Nc2cc3cn[nH]c3cc2F)C(c2ccc(C(F)(F)F)cc2)CC(=O)N1` (configuration not stated), the “thermal shift delta Tm” value came out at 0.16 °C.

Take `Cc1cn(-c2cc(NC(=O)c3ccc(C)c(Nc4nccc(-c5cnccn5)n4)c3)cc(C(F)(F)F)c2)cn1` [Radotinib]: the “thermal shift delta Tm” value was determined as 0.52 °C.

Consider `COc1ncc(-c2ccc3nccc(-c4ccnnc4)c3c2)cc1NS(=O)(=O)c1ccc(F)cc1F`, for which the “thermal shift delta Tm” value was determined as 1.9 °C.

In the case of `CNC(=O)c1cc(COc2nnc(Nc3ccc(Cl)cc3)c3ccoc23)ccn1` [Telatinib], the “thermal shift delta Tm” value was found to be 0.15 °C.

For the compound `COc1cc2nccc(Oc3ccc(NC(=O)C4(C(=O)Nc5ccc(F)cc5)CC4)cc3)c2cc1OC` [Cabozantinib malate (XL184)], the “thermal shift delta Tm” value was determined as 0.34 °C.

With `C1=N/C2=N/c3ccc(OCCN4CCCC4)c(c3)COC/C=C/COCc3cccc(c3)C(=C1)N2` [Pacritinib (SB1518)], the “thermal shift delta Tm” value was 4.13 °C.

As for `N#Cc1cnc(Nc2cc(NC[C@H]3CNCCO3)c(C(F)(F)F)cn2)cn1`, the “thermal shift delta Tm” value was 2.93 °C.

Regarding `COc1cc(N2CCN(C)CC2)ccc1Nc1nccc(-c2cn(C)c3cnccc23)n1`, the “thermal shift delta Tm” value came to 0.92 °C.

Regarding `CC(C)(C)NS(=O)(=O)c1cncc(-c2cc(F)c3nc(N)nn3c2)c1`, the “thermal shift delta Tm” value worked out at 0.32 °C.

In the case of `CCNC(=O)C#Cc1ccc2c(C(=Nc3ccc(CN(C)C)cc3)c3ccccc3)c(O)[nH]c2c1`, the “thermal shift delta Tm” value worked out at 5.63 °C.

On to `O=C1NC(=O)[C@@H](c2cn3c4c(cccc24)CCC3)[C@@H]1c1c[nH]c2ccccc12` [Tivantinib (ARQ 197)], for which the “thermal shift delta Tm” value stood at 0.16 °C.

Regarding `O=S(=O)(c1cccc2c(I)cccc12)N1CCCNCC1`, the “thermal shift delta Tm” value was 0.67 °C.

Regarding `CCN1CCN(Cc2ccc(C(=O)Nc3ccc(C)c(Oc4ccc5c(c4)CC(=O)N5)c3)cc2C(F)(F)F)CC1`, the “thermal shift delta Tm” value came to 0.51 °C.

On to `C[C@@H](Nc1cc(F)cc(F)c1)c1cc(C(=O)N(C)C)cc2c(=O)cc(N3CCOCC3)oc12`, for which the “thermal shift delta Tm” value stood at 0.22 °C.

Turning to `C[C@H](CN(C)C)Oc1nc(Nc2cc3cccc(Cl)c3cn2)cnc1C#N`, the “thermal shift delta Tm” value turned out to be 0.9 °C.

Regarding `CNC(=O)c1cc(Oc2ccc(NC(=O)Nc3ccc(Cl)c(C(F)(F)F)c3)cc2)ccn1` [Sorafenib], the “thermal shift delta Tm” value amounted to 4.41 °C.

On to `COc1ccc(Cl)cc1NC(=O)Nc1cc(C)nc2ccccc12`, for which the “thermal shift delta Tm” value is 0.5 °C.

Turning to `O=C(c1cccc(Cl)c1F)N1CCN(Cc2cccc(Nc3nccs3)n2)CC1`, the “thermal shift delta Tm” value was 4.28 °C.

With `CNC(=O)c1ccc(C)c(-n2c(C)cc(OCc3ccc(F)cc3F)c(Br)c2=O)c1`, the “thermal shift delta Tm” value is -0.06 °C.

`CCn1c(-c2nonc2N)nc2c(C#CC(C)(C)O)ncc(OC[C@H]3CCCNC3)c21`: the “thermal shift delta Tm” value was 3.95 °C.

For `CCC[C@H](NC(=O)/C(C#N)=C/c1cccc(Br)n1)c1ccccc1` [Degrasyn (WP1130)], the “thermal shift delta Tm” value was -2.02 °C.

As for `OC1CCC(Nc2ncc3nc(Nc4c(F)cc(F)cc4F)n([C@H]4CCOC4)c3n2)CC1` (some centres not stated) [Tanzisertib(CC-930)], the “thermal shift delta Tm” value is 0.73 °C.

`CN(C)C/C=C/C(=O)Nc1cc2c(Nc3ccc(F)c(Cl)c3)ncnc2cc1O[C@H]1CCOC1` [Afatinib (BIBW2992) Dimaleate]: the “thermal shift delta Tm” value worked out at 3.86 °C.

Regarding `Cc1cc(O)c(-c2ccc([C@@H](C)CN)cc2)c2c1[nH]c(=O)c1sccc12` [OTS514 hydrochloride], the “thermal shift delta Tm” value stood at 5.36 °C.

As to `Cc1ccc(F)c(NC(=O)Nc2ccc(-c3cccc4[nH]nc(N)c34)cc2)c1` [Linifanib (ABT-869)], the “thermal shift delta Tm” value came out at 2.29 °C.

As to `COc1cc(N2CCC(N(C)C)CC2)ccc1Nc1ncc(Cl)c(Nc2ccccc2P(C)(C)=O)n1`, the “thermal shift delta Tm” value amounted to 0.31 °C.

Source of the values: the supplement of paper PMC9694430.
